Results reported in PubChem BioAssay AID894 (National Center for Advancing Translational Sciences (NCATS), 2007).
Out of some 150,000 compounds screened, about 6,500 (4.3%) were called active. Inconclusive results (about 12%) are left out. This is one part of a sample in which actives are shown more often than they occur. Calls come from the whole dose curve; as a rule, active = well fitted inhibition curve with a large enough effect (not every such curve was filed as active); inconclusive = small, poorly fitted or top-dose-only effect, or another doubt; inactive = no such curve, though single readings can be large or run the other way.

target: 15-hydroxyprostaglandin dehydrogenase [NAD(+)] (Homo sapiens) (UniProt P15428); assay: qHTS Assay for Inhibitors of HPGD (15-Hydroxyprostaglandin Dehydrogenase); conditions: purified HPGD, NADH fluorescence kinetic, PGE2 substrate; activity change, negative = inhibition: active compounds read low
How it was run: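 NADH formation kinetics: reaction with 30 uM PGE2 and 1 mM NAD+ (final), 20 nM enzyme, Tris-HCl pH 8 with Tween 20, after 15 min compound preincubation at room temperature. Fluorescence change, last versus first of five reads.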
% is set by controls: 0 for no effect and ±100 for the full control effect; potency is the fitted concentration of half-maximal effect.

Sequence of 15-hydroxyprostaglandin dehydrogenase [NAD(+)] (Homo sapiens) (P15428 whole entry, looked up): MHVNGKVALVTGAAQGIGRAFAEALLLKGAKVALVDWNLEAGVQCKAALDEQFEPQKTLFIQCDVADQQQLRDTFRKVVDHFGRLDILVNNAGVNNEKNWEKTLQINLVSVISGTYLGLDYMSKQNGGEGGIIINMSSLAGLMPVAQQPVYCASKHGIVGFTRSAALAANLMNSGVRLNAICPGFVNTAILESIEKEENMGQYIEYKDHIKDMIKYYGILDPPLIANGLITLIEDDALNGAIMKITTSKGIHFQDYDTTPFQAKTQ

Activity change, negative = inhibition, inactive:
CCOc1ccc(OCC)c(NC(=O)C2CCN(S(=O)(=O)c3c(C)noc3C)CC2)c1 -8.5%
Cc1cccc2cc(CN(C(=O)c3cccs3)c3ccccc3)c(=O)[nH]c12 -18.7%
Cc1ccnc(SCCn2c(Br)nc3c2c(=O)[nH]c(=O)n3C)n1 -9.47%
CCOC(=O)CN(Cc1ccc(OC)c(OC)c1)S(=O)(=O)c1ccc(OC)cc1 1.91%
CCOC(=O)C1=C(C)NC(=S)NC1c1cccs1 (stereo unspecified) -5.68%
COc1ccc(OCC(=O)N2CCOCC2)cc1 4.8%
COc1ccc(-c2nn(-c3ccccc3)cc2/C=N/Nc2ccccn2)cc1OC -26.3%
O=C(NCCCO)/C(=C\C=C\c1ccccc1)NC(=O)c1ccccc1Cl -15.4%
Cc1cc(C)nc(SC2CCCCC2NS(=O)(=O)c2ccc(Cl)cc2)n1 (stereo unspecified) -1.86%
O=C(NC(=S)NC1CCSC1=O)c1ccccc1F (stereo unspecified) -13.4%
S=C(Nc1cccc(Cl)c1)Nc1ccc2cn[nH]c2c1 -14.3%
COc1ccc(C(C(=O)NC2CCCCC2)N(C(=O)CCl)c2ccccc2Cl)cc1 (stereo unspecified) -4.95%
COc1ccccc1N1CCN(C(=O)C(=O)N/N=C/c2ccccc2F)CC1 -6.15%
CCOc1ccc(S(=O)(=O)N(CC(=O)NCC(F)(F)F)Cc2ccco2)cc1 -11.9%
O=S(=O)(NCCSc1ccccn1)c1ccc(Cl)cc1 -1.01%
O=S(=O)(NCc1ccccn1)c1ccc(F)cc1 -6.74%
c1nnc2c3c4c(sc3ncn12)CCC4 -16.5%
O=C(Nc1cccc2ncccc12)C(Cl)(Cl)Cl -18.4%
O=C(c1cccc(S(=O)(=O)N2CCOCC2)c1)N1CCOCC1 -2.21%
Cc1cc(C)cc(C(=O)N2CCN=C2SCc2ccc([N+](=O)[O-])cc2)c1 -11.7%
CC/C=C\C/C=C\C/C=C\C/C=C\C/C=C\C/C=C\CCC(=O)NC(C)C(=O)O (stereo unspecified) -6.96%
CC(NC(=O)c1ccc(Cl)cc1)C(=O)N1CCCCC1 (stereo unspecified) -4.27%
O=C(CSc1nc2ccccc2[nH]1)Nc1nc(-c2ccccc2)c(-c2ccccc2)o1 -28.7%
CC(C)NS(=O)(=O)c1ccc(OCC(=O)Nc2ccc3c(c2)OCCO3)cc1 0.139%
C#CCCCc1nc2ccccc2c(=O)n1N -10.2%
COc1ccc(-c2nc3c(c4c2C[C@H](c2ccccc2)OC4)CN(C(=O)c2ccco2)CC3)c(C)c1 -11.6%
CC1=C2[C@@H](O)[C@H]([C@@H](C)C(=O)NCCC(C)C)CC[C@@]2(C)C=CC1=O -7.81%
CNC(=O)/C(C#N)=C/c1c(F)cccc1Cl -9.42%
CCCCC/C=C\C/C=C\CCCCCCCCCC(N)=O -6.01%
CC(=O)Nc1ccc(/C(C)=N/NC(=O)CN(c2ccccc2Br)S(C)(=O)=O)cc1 -3.71%
CCCN1CNC(=S)N(CCc2ccccc2)C1 1.42%
Cc1cccc(Nc2ccccc2C(=O)NCc2ccco2)c1C -6.4%
CC(=O)Nc1ccc(S(=O)(=O)NC(C)C(=O)OCC(=O)NC2CCCC2)cc1 (stereo unspecified) -4.32%
COc1cccc(NC(=S)NCCCN2CCOCC2)c1 -6.46%
Cc1cccc(N2C(=O)SC(N(CC(=O)O)c3cccc(C)c3)C2=O)c1 (stereo unspecified) -14.2%
COCCNc1ncnc2ccc(-c3ccccc3CN(C)C)cc12 -8.98%
Nc1nnc(SCCN2C(=O)c3ccccc3S2(=O)=O)s1 -12.2%
O=C(CSC1CC(=O)N(CCc2ccccc2)C1=O)Nc1ccc(Cl)cc1 (stereo unspecified) -11.7%
O=C(CN1C(=O)c2ccccc2S1(=O)=O)N1CCc2ccccc21 -12.2%
C[C@H]1Cc2c(COc3ccccc3)nc3c(c2CO1)CN(C(=O)Nc1cccc(C#N)c1)CC3 0.277%
CCOC(=O)c1sc(NC(=O)CSc2ncccn2)c(C#N)c1C -17.5%
COc1ccc(Cl)cc1-n1c(C)cc(C(=O)OCC(=O)N2CC(=O)Nc3ccccc32)c1C -10%
CCOc1ccc(NC(=O)CSc2ncnc3c2sc2ccccc23)cc1 -9.21%
COc1ccc(S(=O)(=O)Nc2ccc3oc(C)c(C(C)=O)c3c2)cc1 -11.3%
O=C1c2cccc3cc(Br)cc(c23)C(=O)N1Nc1ccccc1 -5.3%
C/C=C(\C)C(=O)O[C@H]1CC(C)=C2C(=O)C=C(C)C2[C@@H]2OC(=O)[C@@](C)(OC(=O)C=C(C)C)C21 (stereo partly specified) -7.62%
Cc1cccc(N2CCN(C(=O)/C=C/c3ccco3)CC2)c1C -20.4%
Cc1ccc(NN=C2C(=O)OC(C)(C)OC2=O)c(C)c1 -9.59%
O=C(CSc1nc(-c2ccccc2)cs1)Nc1cccc([N+](=O)[O-])c1 -24.6%
C=C/C1=C/Cc2ccccc2[C@H](C[N+](=O)[O-])C(C(=O)OC)(C(=O)OC)C1 -16.5%

Potency, active:
N#CC1=C(N)OC2=C(C(=O)CCC2)C1C1CC=CCC1 (stereo unspecified) 20 µM
O=C(c1cccnc1)N(c1cc2sc(=O)oc2c2ccccc12)S(=O)(=O)c1ccccc1 17.8 µM
CCOC(=O)c1sc(=S)n(-c2cccc(OC)c2)c1N 28.2 µM
O=C(Cc1ccc(-c2ccccc2)cc1)NC(c1ccccc1)c1ccccc1 12.6 µM
O=C(Cc1ccc2c(c1)CCCC2)Nc1ccccc1Cl 3.16 µM
S=c1[nH]nc(-c2cccnc2)n1/N=C/C(Cl)=C\c1ccccc1 1.58 µM
CCOC(=O)c1ccc2c(c1)nc(SCC(=O)NC(C)C)n2CC 31.6 µM
CC1CCCN(C(=O)c2ccc3c(c2)C(=O)N(CCC2=CCCCC2)C3=O)C1 (stereo unspecified) 0.891 µM
O=C(CCl)NNc1cccc(Cl)n1 28.2 µM
S=c1[nH]nc(CSCc2ccc(Cl)cc2Cl)n1-c1ccccc1 3.16 µM
CCOc1ccc(/C=N/OCC(=O)NCc2cccs2)cc1 15.8 µM
